In PubChem BioAssay (Tox21):
Values without a mark were called inactive. Records with an inconclusive call do not appear. Where a call stands in place of a potency, no number is given. The source made the active and inactive calls. Calls come from the whole dose curve; as a rule, active = well fitted curve in the direction sought with a large enough effect in the repeat runs; inconclusive = weak or mixed curves; inactive = no such curve, though single readings can be large; an effect the other way counts as inactive or inconclusive.

Assays:
[1] = qHTS RealTime-Glo MT Cell Viability Assay in HEK293 cells - 32 hour (AID 1224868); note: top concentration of the series differs between compounds; nearly all actives have a fitted effect of over 50% in size
How it was run: (§1)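 Reads taken at 0, 8, 16, 24, 32 and 40 h from the same wells. HEK293 cells (600/well) carried RealTime-Glo reagents from seeding, with compound added after a 5 h settle at 37 C.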

[2] = A CellTox Green Cytotoxicity Assay to monitor cytotoxicity in HEK293 cells - 0 hour (AID 1224869); note: nearly all actives have a fitted effect of over 50% in size
How it was run: (§2)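 Seeding of HEK293 cells together with cytotoxicity dye preceded a 5 h incubation at 37 C/5% CO2. Test compounds in DMSO were then added and fluorescence monitored across 40 h.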

[3] = qHTS RealTime-Glo MT Cell Viability Assay in HepG2 cells - 40 hour (AID 1224870); note: nearly all actives have a fitted effect of over 50% in size
How it was run: (§3)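 Real-time viability: cells seeded at 600 per well together with NanoLuc and cell-permeant prosubstrate, compounds added after 5 h incubation. Luminescence tracked at 0, 8, 16, 24, 32 and 40 h of exposure.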

[4] = A CellTox Green Cytotoxicity Assay to monitor cytotoxicity in HEK293 cells - 40 hour (AID 1224871); note: nearly all actives have a fitted effect of over 45% in size
How it was run: as §2

[5] = qHTS RealTime-Glo MT Cell Viability Assay in HEK293 cells - 16 hour (AID 1224872); note: top concentration of the series differs between compounds; nearly all actives have a fitted effect of over 50% in size
How it was run: as §1

[6] = qHTS RealTime-Glo MT Cell Viability Assay in HEK293 cells - 40 hour (AID 1224874); details: RealTime-Glo luminescence, active compounds read low; note: nearly all actives have a fitted effect of over 50% in size
How it was run: (§4)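 Tox21 screen in HEK293 using RealTime-Glo MT chemistry, with cells and reagent co-dispensed. Luminescence proportional to viable cell number was captured at intervals during 40 h compound exposure at 37 C.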

[7] = A CellTox Green Cytotoxicity Assay to monitor cytotoxicity in HEK293 cells - 24 hour (AID 1224875); note: series mostly up to about 77 µM; nearly all actives have a fitted effect of over 45% in size
How it was run: as §2

[8] = A CellTox Green Cytotoxicity Assay to monitor cytotoxicity in HepG2 cells - 16 hour (AID 1224876); note: nearly all actives have a fitted effect of over 45% in size
How it was run: (§5)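 Nonlytic assay: viable cells exclude the dye, so fluorescence scales with cell death. HepG2 at 600 cells/well, compounds added after 5 h, signal read across 40 h.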

[9] = qHTS RealTime-Glo MT Cell Viability Assay in HepG2 cells - 32 hour (AID 1224877); note: nearly all actives have a fitted effect of over 55% in size
How it was run: (§6)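 HepG2 suspension premixed with RealTime-Glo reagents is plated at 600 cells per well and left 5 h at 37 C/5% CO2. Compounds in DMSO then go in, and bioluminescence reflecting viable cell number is recorded over 40 h.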

[10] = A CellTox Green Cytotoxicity Assay to monitor cytotoxicity in HepG2 cells - 24 hour (AID 1224878); note: nearly all actives have a fitted effect of over 45% in size
How it was run: as §5

[11] = A CellTox Green Cytotoxicity Assay to monitor cytotoxicity in HepG2 cells - 40 hour (AID 1224879); note: nearly all actives have a fitted effect of over 40% in size
How it was run: as §5

[12] = qHTS RealTime-Glo MT Cell Viability Assay in HEK293 cells - 0 hour (AID 1224880)
How it was run: as §4

[13] = A CellTox Green Cytotoxicity Assay to monitor cytotoxicity in HEK293 cells - 32 hour (AID 1224881); note: nearly all actives have a fitted effect of over 40% in size
How it was run: as §2

[14] = A CellTox Green Cytotoxicity Assay to monitor cytotoxicity in HepG2 cells - 0 hour (AID 1224882); note: nearly all actives have a fitted effect of over 35% in size
How it was run: as §5

[15] = A CellTox Green Cytotoxicity Assay to monitor cytotoxicity in HepG2 cells - 32 hour (AID 1224883); note: nearly all actives have a fitted effect of over 50% in size; note: potency is the fitted concentration of half-maximal effect
How it was run: as §5

[16] = A CellTox Green Cytotoxicity Assay to monitor cytotoxicity in HEK293 cells - 8 hour (AID 1224884); note: nearly all actives have a fitted effect of over 35% in size
How it was run: as §2

[17] = qHTS RealTime-Glo MT Cell Viability Assay in HepG2 cells - 16 hour (AID 1224885); note: nearly all actives have a fitted effect of over 50% in size
How it was run: as §6

[18] = qHTS RealTime-Glo MT Cell Viability Assay in HEK293 cells - 24 hour (AID 1224886)
How it was run: as §1

[19] = qHTS RealTime-Glo MT Cell Viability Assay in HepG2 cells - 8 hour (AID 1224873); note: nearly all actives have a fitted effect of over 55% in size
How it was run: as §3

[20] = qHTS RealTime-Glo MT Cell Viability Assay in HEK293 cells - 8 hour (AID 1224887)
How it was run: as §4

| SMILES | outcome [1] | outcome [2] | outcome [3] | Potency [4] | outcome [5] | max response [6] [%] | Potency [7] | Potency [8] | outcome [9] | Potency [10] | Potency [11] | Potency [12] | Potency [13] | Potency [14] | Potency [15] | Potency [16] | outcome [17] | outcome [18] | outcome [19] | outcome [20] |
| --- | --- | --- | --- | --- | --- | --- | --- | --- | --- | --- | --- | --- | --- | --- | --- | --- | --- | --- | --- | --- |
| O=C1c2ccccc2C(=O)N1CO | inactive | inactive | inactive | inactive | inactive | -6.25 | inactive | inactive | inactive | inactive | inactive | inactive | inactive | inactive | inactive | inactive | inactive | inactive |  |  |
| COC(=O)c1cc(Cl)c(NC(C)=O)cc1OC | inactive | inactive | inactive | inactive | inactive | 0.647 | inactive | inactive | inactive | inactive | inactive | inactive | inactive | inactive | inactive | inactive | inactive | inactive |  |  |
| CC(C)(C)C(=O)CC(=O)C(C)(C)C | inactive | inactive | inactive | inactive | inactive | -12.1 | inactive |  | inactive | inactive |  | inactive | inactive | inactive | inactive | inactive | inactive | inactive | inactive | inactive |
| CC12CCCC=C1C(=O)OC2=O (stereo not drawn) | inactive | inactive | inactive | inactive | inactive |  | inactive | inactive | inactive | inactive | inactive | inactive | inactive | inactive | inactive | inactive | inactive | inactive | inactive | inactive |
| Cc1ccc2cccnc2c1 | inactive | inactive | inactive | inactive | inactive | 20.7 | inactive | inactive | inactive | inactive | inactive | inactive | inactive | inactive | inactive | inactive | inactive | inactive |  | inactive |
| CSC(=O)c1cccc2nnsc12 | inactive | inactive | inactive | inactive | inactive |  | inactive | inactive | inactive | inactive | inactive | inactive | inactive | inactive | inactive | inactive | inactive | inactive | inactive | inactive |
| O=S(=O)(O)CC(O)CCl (stereo not drawn) | inactive | inactive | inactive | inactive | inactive |  | inactive | inactive | inactive | inactive | inactive | inactive | inactive | inactive | inactive | inactive | inactive | inactive | inactive | inactive |
| O=C(O)CCC(=O)Nc1ccc(S(=O)(=O)Nc2nccs2)cc1 | inactive | inactive | inactive | inactive | inactive | 2.99 | inactive |  | inactive |  |  | inactive | inactive | inactive |  | inactive | inactive | inactive | inactive |  |
| CC(C)(C)c1ccc(N)cc1 | inactive | inactive | inactive | inactive | inactive | -2.84 | inactive |  | inactive |  |  | inactive | inactive | inactive | 61.7 µM (active) | inactive | inactive | inactive | inactive | inactive |
| NNC(=O)OCc1ccccc1 | inactive | inactive | inactive | inactive | inactive | -4.79 | inactive |  | inactive | inactive | inactive |  | inactive | inactive | inactive | inactive | inactive | inactive | inactive | inactive |
| CCCOc1ccc(C(=O)OCCN(CC)CC)cc1N | inactive | inactive | inactive | inactive | inactive |  | inactive |  | inactive | inactive |  | inactive | inactive | inactive | inactive | inactive | inactive | inactive | inactive | inactive |
| CC(=O)Nc1ccc(S(=O)(=O)Nc2cc(C)on2)cc1 | inactive | inactive | inactive | inactive | inactive |  | inactive | inactive | inactive | inactive | inactive | inactive | inactive | inactive | inactive | inactive | inactive | inactive | inactive | inactive |
| Cc1ccccc1OCC(=O)O | inactive | inactive | inactive | inactive | inactive |  | inactive | inactive | inactive | inactive | inactive | inactive | inactive | inactive | inactive | inactive | inactive | inactive | inactive | inactive |
| CC/C=C\CCCCCCCCCCOC(C)=O | inactive | inactive | inactive | inactive | inactive | -0.318 | inactive | inactive | inactive | inactive | inactive | inactive | inactive | inactive | inactive | inactive | inactive | inactive |  | inactive |
| COc1ccccc1N1CCN(CC(O)COc2cc(OC)c(OC)c(OC)c2)CC1 (stereo not drawn) | inactive | inactive | inactive | inactive | inactive | 4.13 | inactive |  | inactive | inactive | inactive | inactive | inactive | inactive | inactive | inactive | inactive | inactive | inactive | inactive |
